# Assay results from PubChem BioAssay (EPA / NIEHS).
# Where “and” joins values, the source holds several entries; their conditions need not be identical. Equal entries are not always repeated. Inconclusive results are not listed. Where a structure was tested more than once in an assay, its records may differ in their call. Calls of active or inactive are those of the source. Rule for the calls, unless noted: active = hit-call score of the fitted dose curve at least 0.9, where 1 is the maximum; inconclusive = response in the unintended direction; inactive = score below 0.9.
# Columns and labels:
# [1] = molecular target: Nuclear receptor subfamily 1 group I member 2 (Homo sapiens) (UniProt O75469); experiment: NVS_NR_hPXR: NovaScreen (NVS) Nuclear Receptor Binding Assay for human Pregnane X Receptor (PXR) (AID 2283365);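 note: a drop in FRET signal versus DMSO baseline means the compound binds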
# How it was run: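 Binding was measured by time-resolved fluorescence resonance energy transfer after a 2 h exposure of extracted human PXR protein without cells. Compounds were first tested at 25 uM in duplicate, with concentration series for actives; DMSO defined baseline.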
# [2] = molecular target: Peroxisome proliferator-activated receptor gamma (Homo sapiens) (UniProt P37231); experiment: NVS_NR_hPPARg: NovaScreen (NVS) Nuclear Receptor Binding Assay for human Peroxisome Proliferator-activated Receptor gamma (PPARg) (AID 2283370)
# How it was run: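 Fluorescence polarization measures competitive binding to extracted PPARg in a cell-free format. Reading is taken at 2 h; activity is signal loss relative to DMSO. Screening at 25 uM in duplicate preceded confirmatory dose series.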
# [3] = molecular target: Estrogen receptor (Homo sapiens) (UniProt P03372); experiment: OT_ERa_GFPERaERE_0120: Odyssey Thera (OT) 2-hour HeLa Transcription Induction Assay for Estrogen Receptor (AID 2283382)
# How it was run: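 HeLa cells were dosed for 2 h, then GFP reporter induction was quantified by fluorescence microscopy with high-content image analysis. Gain of signal fitted against DMSO baseline.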
# [4] = molecular target: Retinoic acid receptor RXR-alpha (Homo sapiens) (UniProt P19793); experiment: OT_NURR1_NURR1RXRa_0480: Odyssey Thera (OT) 8-hour HEK293T Protein Complementation Assay for Nurr1/retinoid X receptor (RXR) (AID 2283385)
# How it was run: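 HEK293T cells expressing Nurr1 and RXRα fused to reporter fragments (protein-fragment complementation); fluorescence measured 8 h after dosing. Gain of signal fitted relative to DMSO.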
# [5] = molecular target: Retinoic acid receptor RXR-alpha (Homo sapiens) (UniProt P19793); experiment: OT_NURR1_NURR1RXRa_1440: Odyssey Thera (OT) 24-hour HEK293T Protein Complementation Assay for Nurr1/retinoid X receptor (RXR) (AID 2283386)
# How it was run: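 HEK293T protein-fragment complementation of Nurr1 and RXRα fused to reporter fragments; compounds 24 h. Fluorescence gain from reconstituted reporter fitted versus DMSO.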
# [6] = molecular target: Peroxisome proliferator-activated receptor gamma (Homo sapiens) (UniProt P37231); experiment: OT_PPARg_PPARgSRC1_0480: Odyssey Thera (OT) 8-hour Protein-Complementation Assay for Peroxisome Proliferator-activated Receptor Gamma / SRC-1 Co-activator (AID 2283387);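 note: nuclear to cytoplasmic split Venus YFP fluorescence ratio reporting PPARg SRC-1 interaction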
# How it was run: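 Read-out: 488 nm N/C fluorescence ratio from complemented Venus YFP fragments, ≥350 cells per image, gain-of-signal fitted against DMSO baseline. Fusions of PPARg/SRC-1 with IFP1/IFP2 expressed transiently in HEK293T; compounds applied 8 h.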
# [7] = molecular target: Bile acid receptor (Homo sapiens) (UniProt Q96RI1); experiment: OT_FXR_FXRSRC1_1440: Odyssey Thera (OT) 24-hour HEK293T Protein-Complementation Assay for Farnesoid X receptor/SRC-1 Co-activator (AID 2283384)
# How it was run: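 HEK293T cells, 24 h after chemical dosing. FXR–SRC-1 coactivator interaction read as fluorescence from protein-fragment complementation of a split reporter. Gain of signal fitted against DMSO baseline.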
# [8] = molecular target: Glucocorticoid receptor (Homo sapiens) (UniProt P04150); experiment: NVS_NR_hGR: NovaScreen (NVS) Nuclear Receptor Binding Assay for human Glucocorticoid Receptor (GR) (AID 2283363);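 for AC50: activity is loss of specific radioligand binding signal relative to DMSO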
# How it was run: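 Cell-free radioligand binding with extracted receptor protein, read by filter-based scintillation counting 16 hours after dosing. Loss of specific signal versus DMSO baseline was scored. Primary screen ran in duplicate at 25 uM; actives were followed up in concentration series.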
# [9] = system: guinea pig Dopamine Transporter (DAT), gene 100714898; experiment: NVS_TR_gDAT: NovaScreen (NVS) Transporter Assay for guinea pig Dopamine Transporter (DAT) (AID 2283369);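 note: active compounds lower bound radioligand signal relative to DMSO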
# How it was run: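 Test chemicals were incubated 2 h with guinea pig striatal membranes and a radioligand; bound label was separated by filtration and counted. Screening ran at 25 uM, followed by concentration-response testing to a 50 uM maximum.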
# [10] = molecular target: human Norepinephrine Transporter (NET), SLC6A2 (gene 6530) (UniProt P23975); experiment: NVS_TR_hNET: NovaScreen (NVS) Transporter Assay for human Norepinephrine Transporter (NET) (AID 2283377);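 note: cell-free membrane protein extracted from CHO cells expressing human NET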
# How it was run: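 Radioligand binding to human NET in cell-free CHO-derived protein preparations, read by filter-based scintillation counting 1 hour after dosing. Loss of signal versus DMSO baseline indicated displacement; primary screening in duplicate at 25 uM, actives then titrated.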
# [11] = molecular target: Agonist Androgen Response Element (ARE), AR (gene 367) (UniProt P10275); experiment: OT_AR_ARELUC_AG_1440: Odyssey Thera (OT) 24-hour CHO-K1 Luciferase Assay for Agonist Androgen Response Element (ARE) (AID 2283379)
# How it was run: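 Seed CHO-K1 cells; dose compounds for 24 h; add D-luciferin plus ATP in PBS; read luminescence. Signal increase relative to vehicle defines agonist activity, with at least 3 replicate wells per sample.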
# [12] = molecular target: Estrogen receptor (Homo sapiens) (UniProt P03372); experiment: OT_ERa_GFPERaERE_0480: Odyssey Thera (OT) 8-hour HeLa Transcription Induction Assay for Estrogen Receptor (AID 2283381; active = hit-call score of the fitted dose curve at least 0.9, where 1 is the maximum; inactive = score below 0.9)
# How it was run: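 HeLa cells expressing GFP reporter under estrogen response element, imaged 8 h after dosing. GFP induction quantified by high-content fluorescence microscopy image analysis; gain of signal fitted versus DMSO.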
# [13] = molecular target: Estrogen receptor beta (Homo sapiens) (UniProt Q92731); experiment: OT_ER_ERbERb_1440: Odyssey Thera (OT) 24-hour HEK293T Protein-Complementation Assay for Estrogen Receptor-beta/-beta Homodimer (AID 2283380);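 note: fluorescence gain from ER beta LBD homodimer complementation read by laser scanning cytometry; scored as signal increase over DMSO baseline for both agonists and antagonists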
# How it was run: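 HEK293T cells stably expressing human ER-beta LBD (aa 310-547) PCA homodimer pair, dosed 24 h; formaldehyde-fixed, Draq5-stained. Readout: increase in nuclear (agonist) or nuclear plus cytoplasmic (antagonist) fluorescence intensity versus DMSO, gain-of-signal fitting.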
# [14] = molecular target: guinea pig Sigma Receptor, Non-selective Binding, SIGMAR1 (gene 100135589) (UniProt Q60492); experiment: NVS_OR_gSIGMA_NonSelective: NovaScreen (NVS) Nuclear Receptor Binding Assay for guinea pig Sigma Receptor, Non-selective Binding (AID 2283367)
# How it was run: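 Guinea pig brain membranes, cell-free radioligand binding; read 1 h after dosing by filter-based scintillation counting. Loss of signal vs DMSO baseline taken as displacement. Primary screen single concentration 25 uM in duplicate; actives retested in concentration series.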
# [15] = molecular target: mouse Estrogen Receptor alpha (Era), Esr1 (gene 13982) (UniProt P19785); experiment: NVS_NR_mERa: NovaScreen (NVS) Nuclear Receptor Binding Assay for mouse Estrogen Receptor alpha (Era) (AID 2283378);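 note: hit means loss of bound radioligand signal relative to DMSO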
# How it was run: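 Test chemicals competed against a specific radioligand for binding to cell-free mouse Era. Duplicate wells at 25 uM were read 18 hours later by filter-based radiodetection, with loss of signal against DMSO scored as activity.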
# [16] = molecular target: human Serotonin Transporter (SERT), SLC6A4 (gene 6532) (UniProt P31645); experiment: NVS_TR_hSERT: NovaScreen (NVS) Transporter Assay for human Serotonin Transporter (SERT) (AID 2283372)
# How it was run: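 Radioligand binding to native SERT in human platelet membranes, read by filter-based scintillation counting 1 h after dosing. Primary screen in duplicate at 25 uM; actives followed up in concentration series; loss of signal versus DMSO baseline.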
# [17] = molecular target: rat Serotonin Transporter (SERT), Slc6a4 (gene 25553) (UniProt P31652); experiment: NVS_TR_rSERT: NovaScreen (NVS) Transporter Assay for rat Serotonin Transporter (SERT) (AID 2283375)
# How it was run: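 Steps: rat forebrain membranes dosed with chemical (25 uM duplicate primary; concentration series for actives); 1 h incubation; labelled ligand bound, filtered, counted by scintillation. Activity scored as signal loss vs DMSO.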
# [18] = molecular target: Bile acid receptor (Homo sapiens) (UniProt Q96RI1); experiment: OT_FXR_FXRSRC1_0480: Odyssey Thera (OT) 8-hour HEK293T Protein-Complementation Assay for Farnesoid X receptor/SRC-1 Co-activator (AID 2283383)
# How it was run: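 HEK293T protein-fragment complementation assay: FXR and SRC-1 coactivator are fused to reporter fragments, and their interaction restores a fluorescent reporter. Readout was taken 8 h after dosing, with gain of signal fit relative to DMSO.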
# [19] = system: rat Norepinephrine Transporter (NET), gene 83511; experiment: NVS_TR_rNET: NovaScreen (NVS) Transporter Assay for rat Norepinephrine Transporter (NET) (AID 2283373)
# How it was run: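 Rat forebrain membranes; radioligand binding measured by filter-based scintillation counting 1 hour after dosing. Loss of specific binding versus DMSO baseline scored; primary screen in duplicate at 25 uM, actives followed up in concentration series.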
# Nuclear receptor subfamily 1 group I member 2 (Homo sapiens), sequence (O75469 whole entry, looked up): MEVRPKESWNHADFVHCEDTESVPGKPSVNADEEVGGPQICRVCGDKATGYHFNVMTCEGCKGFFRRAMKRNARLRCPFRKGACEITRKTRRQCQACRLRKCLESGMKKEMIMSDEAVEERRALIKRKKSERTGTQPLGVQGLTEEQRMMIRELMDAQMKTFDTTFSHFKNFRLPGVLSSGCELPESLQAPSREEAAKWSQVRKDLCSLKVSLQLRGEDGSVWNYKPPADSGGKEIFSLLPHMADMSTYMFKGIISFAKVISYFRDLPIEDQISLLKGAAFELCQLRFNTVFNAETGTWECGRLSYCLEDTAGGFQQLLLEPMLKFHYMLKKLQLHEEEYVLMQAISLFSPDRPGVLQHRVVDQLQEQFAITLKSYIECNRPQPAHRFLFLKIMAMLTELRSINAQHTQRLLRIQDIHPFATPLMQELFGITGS
# guinea pig Sigma Receptor, Non-selective Binding, SIGMAR1 (gene 100135589), sequence (Q60492 whole entry, looked up): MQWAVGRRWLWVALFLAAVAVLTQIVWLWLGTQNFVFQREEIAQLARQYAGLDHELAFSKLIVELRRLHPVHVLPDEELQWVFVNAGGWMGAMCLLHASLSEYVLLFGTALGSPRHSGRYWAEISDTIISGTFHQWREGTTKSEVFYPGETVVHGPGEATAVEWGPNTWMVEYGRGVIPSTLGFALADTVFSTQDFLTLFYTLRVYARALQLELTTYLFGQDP
# Estrogen receptor (Homo sapiens), sequence (P03372 whole entry, looked up): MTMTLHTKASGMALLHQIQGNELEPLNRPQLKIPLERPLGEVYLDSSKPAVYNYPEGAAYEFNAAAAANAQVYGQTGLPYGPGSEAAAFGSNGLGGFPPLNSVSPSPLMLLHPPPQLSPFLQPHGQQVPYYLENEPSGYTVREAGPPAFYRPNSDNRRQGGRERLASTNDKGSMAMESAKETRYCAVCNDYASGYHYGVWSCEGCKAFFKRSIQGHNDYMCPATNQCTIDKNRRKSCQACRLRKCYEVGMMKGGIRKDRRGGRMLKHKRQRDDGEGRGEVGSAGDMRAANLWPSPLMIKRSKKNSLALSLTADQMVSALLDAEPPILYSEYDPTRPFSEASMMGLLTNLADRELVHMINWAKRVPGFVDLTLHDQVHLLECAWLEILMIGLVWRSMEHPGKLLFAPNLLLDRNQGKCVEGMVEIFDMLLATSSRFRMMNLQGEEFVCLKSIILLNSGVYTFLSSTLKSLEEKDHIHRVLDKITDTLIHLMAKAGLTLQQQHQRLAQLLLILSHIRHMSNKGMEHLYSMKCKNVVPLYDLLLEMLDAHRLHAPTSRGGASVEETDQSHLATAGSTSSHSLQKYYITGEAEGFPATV
# Retinoic acid receptor RXR-alpha (Homo sapiens), sequence (P19793 whole entry, looked up, the tested form may be a part): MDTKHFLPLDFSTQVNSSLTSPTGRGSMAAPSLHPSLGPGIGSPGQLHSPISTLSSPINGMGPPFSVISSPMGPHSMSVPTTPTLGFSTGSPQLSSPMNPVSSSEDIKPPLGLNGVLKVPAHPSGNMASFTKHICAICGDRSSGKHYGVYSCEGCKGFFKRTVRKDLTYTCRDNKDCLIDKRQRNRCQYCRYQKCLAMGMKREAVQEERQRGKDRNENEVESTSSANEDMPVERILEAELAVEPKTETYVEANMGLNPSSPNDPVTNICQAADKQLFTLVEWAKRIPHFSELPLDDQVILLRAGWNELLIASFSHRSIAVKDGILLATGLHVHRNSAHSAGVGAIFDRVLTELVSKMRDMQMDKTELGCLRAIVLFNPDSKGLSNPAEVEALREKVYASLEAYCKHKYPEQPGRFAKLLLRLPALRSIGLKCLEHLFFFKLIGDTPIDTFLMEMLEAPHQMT
# mouse Estrogen Receptor alpha (Era), Esr1 (gene 13982), sequence (P19785 whole entry, looked up): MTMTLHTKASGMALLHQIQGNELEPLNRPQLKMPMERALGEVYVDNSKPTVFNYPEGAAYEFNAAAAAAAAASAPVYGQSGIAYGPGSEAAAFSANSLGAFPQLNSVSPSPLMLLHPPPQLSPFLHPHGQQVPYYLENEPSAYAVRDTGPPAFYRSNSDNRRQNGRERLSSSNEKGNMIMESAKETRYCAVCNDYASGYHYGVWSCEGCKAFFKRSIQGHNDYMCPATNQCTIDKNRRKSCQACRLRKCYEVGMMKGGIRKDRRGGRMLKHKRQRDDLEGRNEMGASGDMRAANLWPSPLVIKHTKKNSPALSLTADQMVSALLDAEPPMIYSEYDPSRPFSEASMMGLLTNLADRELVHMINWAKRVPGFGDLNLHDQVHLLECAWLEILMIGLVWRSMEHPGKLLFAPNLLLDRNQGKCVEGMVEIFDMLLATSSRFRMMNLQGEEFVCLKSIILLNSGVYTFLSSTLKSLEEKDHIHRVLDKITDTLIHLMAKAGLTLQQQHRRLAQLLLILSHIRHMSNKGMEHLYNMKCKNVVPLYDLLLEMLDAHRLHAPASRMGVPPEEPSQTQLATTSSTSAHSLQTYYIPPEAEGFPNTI
# Estrogen receptor beta (Homo sapiens), sequence (Q92731 whole entry, looked up, the tested form may be a part): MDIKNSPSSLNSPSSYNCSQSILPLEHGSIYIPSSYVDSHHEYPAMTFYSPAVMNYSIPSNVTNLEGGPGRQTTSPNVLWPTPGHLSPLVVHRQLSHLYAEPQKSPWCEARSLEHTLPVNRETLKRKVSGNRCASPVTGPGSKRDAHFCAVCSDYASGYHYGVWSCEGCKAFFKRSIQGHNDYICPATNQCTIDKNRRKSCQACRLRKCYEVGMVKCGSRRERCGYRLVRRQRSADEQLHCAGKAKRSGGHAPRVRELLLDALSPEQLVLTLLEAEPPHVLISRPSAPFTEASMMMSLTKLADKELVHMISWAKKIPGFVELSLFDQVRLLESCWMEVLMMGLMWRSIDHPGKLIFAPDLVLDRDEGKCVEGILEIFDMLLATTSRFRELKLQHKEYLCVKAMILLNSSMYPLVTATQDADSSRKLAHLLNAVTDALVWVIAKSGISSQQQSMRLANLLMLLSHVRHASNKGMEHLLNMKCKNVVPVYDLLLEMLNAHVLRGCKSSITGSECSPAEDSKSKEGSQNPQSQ
# Bile acid receptor (Homo sapiens), sequence (Q96RI1 whole entry, looked up, the tested form may be a part): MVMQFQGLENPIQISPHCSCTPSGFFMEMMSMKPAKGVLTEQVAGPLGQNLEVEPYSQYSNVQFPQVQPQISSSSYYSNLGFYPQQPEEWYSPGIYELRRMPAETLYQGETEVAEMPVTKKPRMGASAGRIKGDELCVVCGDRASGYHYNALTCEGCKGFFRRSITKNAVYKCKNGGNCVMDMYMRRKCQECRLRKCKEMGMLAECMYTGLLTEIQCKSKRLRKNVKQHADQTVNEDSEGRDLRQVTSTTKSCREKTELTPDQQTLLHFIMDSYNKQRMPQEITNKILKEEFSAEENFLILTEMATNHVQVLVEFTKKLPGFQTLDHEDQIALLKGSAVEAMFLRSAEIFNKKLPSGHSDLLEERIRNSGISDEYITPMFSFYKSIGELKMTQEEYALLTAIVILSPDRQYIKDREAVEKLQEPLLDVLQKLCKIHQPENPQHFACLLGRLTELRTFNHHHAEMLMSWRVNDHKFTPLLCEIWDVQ
# Glucocorticoid receptor (Homo sapiens), sequence (P04150 whole entry, looked up): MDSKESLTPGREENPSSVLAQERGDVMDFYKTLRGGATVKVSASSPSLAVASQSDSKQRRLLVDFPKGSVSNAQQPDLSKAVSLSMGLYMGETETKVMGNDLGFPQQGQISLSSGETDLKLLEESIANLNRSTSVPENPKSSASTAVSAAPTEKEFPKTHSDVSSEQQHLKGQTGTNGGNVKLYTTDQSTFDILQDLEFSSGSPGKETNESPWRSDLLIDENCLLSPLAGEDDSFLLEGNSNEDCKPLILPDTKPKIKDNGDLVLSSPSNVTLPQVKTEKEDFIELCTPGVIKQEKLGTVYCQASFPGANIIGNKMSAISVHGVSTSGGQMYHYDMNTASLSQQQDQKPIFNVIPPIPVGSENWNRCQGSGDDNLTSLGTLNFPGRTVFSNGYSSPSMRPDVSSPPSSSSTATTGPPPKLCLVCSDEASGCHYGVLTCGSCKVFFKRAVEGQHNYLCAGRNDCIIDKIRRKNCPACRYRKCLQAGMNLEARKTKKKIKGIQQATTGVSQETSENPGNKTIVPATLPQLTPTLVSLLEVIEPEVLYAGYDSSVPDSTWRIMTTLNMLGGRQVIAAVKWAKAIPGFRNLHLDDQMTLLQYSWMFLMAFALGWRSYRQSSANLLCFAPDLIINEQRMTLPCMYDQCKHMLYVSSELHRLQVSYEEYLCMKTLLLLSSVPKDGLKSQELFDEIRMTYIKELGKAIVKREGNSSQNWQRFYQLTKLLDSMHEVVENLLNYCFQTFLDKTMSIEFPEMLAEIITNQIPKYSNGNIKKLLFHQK
# human Norepinephrine Transporter (NET), SLC6A2 (gene 6530), sequence (P23975 whole entry, looked up): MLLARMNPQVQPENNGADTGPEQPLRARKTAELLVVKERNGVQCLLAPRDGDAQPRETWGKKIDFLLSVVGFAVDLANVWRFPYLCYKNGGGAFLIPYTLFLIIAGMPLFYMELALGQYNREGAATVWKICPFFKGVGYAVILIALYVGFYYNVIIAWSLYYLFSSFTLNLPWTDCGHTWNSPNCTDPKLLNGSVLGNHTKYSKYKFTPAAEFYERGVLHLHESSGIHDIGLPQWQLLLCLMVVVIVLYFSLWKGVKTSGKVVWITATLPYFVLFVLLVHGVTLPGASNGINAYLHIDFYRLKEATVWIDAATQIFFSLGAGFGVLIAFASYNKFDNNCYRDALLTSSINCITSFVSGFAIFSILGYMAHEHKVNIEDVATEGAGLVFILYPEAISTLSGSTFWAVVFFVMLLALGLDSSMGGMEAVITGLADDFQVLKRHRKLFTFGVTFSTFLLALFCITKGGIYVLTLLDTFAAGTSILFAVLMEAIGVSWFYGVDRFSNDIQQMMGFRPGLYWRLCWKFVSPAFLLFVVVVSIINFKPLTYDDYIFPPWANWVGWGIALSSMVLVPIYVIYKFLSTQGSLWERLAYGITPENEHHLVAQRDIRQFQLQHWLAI
smiles,measurement,setting,value
CC(=O)OC/C=C(\C)CCC=C(C)C,outcome,[1],inactive
same,outcome,[2],inactive
same,outcome,[3],inactive
same,outcome,[4],inactive
same,outcome,[5],inactive
same,outcome,[6],inactive
CC(CO)OC(C)CO (stereo not drawn) (tested in a mixture with another compound),outcome,[1],inactive
same,outcome,[3],inactive
same,outcome,[7],inactive
same,outcome,[5],inactive
same,outcome,[6],inactive
COc1ccc(S(=O)(=O)N2C(=O)[C@@](c3ccccc3OC)(N3C[C@H](O)C[C@H]3C(=O)N(C)C)c3cc(Cl)ccc32)c(OC)c1,AC50,[8],5.95 µM (active)
same,AC50,[9],25 µM (active)
same,outcome,[2],inactive
same,AC50,[10],41.6 µM (active)
same,AC50,[11],694 nM (active)
same,AC50,[12],86.4 µM (active)
same,outcome,[3],inactive
same,AC50,[5],79.5 µM (active)
same,outcome,[5],inactive
same,outcome,[6],inactive
Cc1cccc(C)c1O,outcome,[1],inactive
same,outcome,[2],inactive
same,outcome,[11],inactive
same,outcome,[13],inactive
same,outcome,[12],inactive
same,outcome,[3],inactive
same,outcome,[6],inactive
CC(C)c1ccc(C(=O)N=C(N)N)cc1S(C)(=O)=O,outcome,[1],inactive
same,outcome,[2],inactive
same,outcome,[13],inactive
same,outcome,[3],inactive
same,outcome,[4],inactive
same,outcome,[5],inactive
same,outcome,[6],inactive
CCCCCCC(=O)OCC,outcome,[14],inactive
same,outcome,[15],inactive
same,outcome,[13],inactive
same,outcome,[12],inactive
same,outcome,[3],inactive
same,outcome,[4],inactive
same,outcome,[6],inactive
CCOc1ccc2c(c1)C(C)=CC(C)(C)N2,AC50,[14],16.4 µM (active)
same,outcome,[2],inactive
same,outcome,[10],inactive
same,outcome,[11],inactive
same,outcome,[3],inactive
same,outcome,[5],inactive
same,outcome,[6],inactive
O=C(N[C@@H](Cc1ccccc1)[C@@H](O)C(=O)N1C[C@@H](O)[C@@H](O)C1)c1cc2cc(Cl)ccc2[nH]1,outcome,[8],inactive
same,outcome,[2],inactive
same,outcome,[16],inactive
same,AC50,[17],12.9 µM (active)
same,outcome,[15],inactive
same,outcome,[13],inactive
same,outcome,[12],inactive
same,outcome,[3],inactive
same,outcome,[5],inactive
same,outcome,[6],inactive
Oc1ccc2ccccc2c1N=Nc1ccccc1,outcome,[14],inactive
same,outcome,[2],inactive
same,outcome,[13],inactive
same,outcome,[3],inactive
same,AC50,[18],36.5 µM (active)
same,AC50,[7],32.9 µM (active)
same,outcome,[4],inactive
same,outcome,[6],inactive
CC(C)(C)c1cc(O)c(C(C)(C)C)cc1O,AC50,[14],5.75 µM (active)
same,outcome,[10],inactive
same,outcome,[15],inactive
same,outcome,[13],inactive
same,outcome,[12],inactive
same,outcome,[3],inactive
same,AC50,[5],33.3 µM (active)
same,outcome,[5],inactive
same,outcome,[6],inactive
Cc1ccc(C(C)C)c(O)c1,outcome,[14],inactive
same,outcome,[9],inactive
same,outcome,[13],inactive
same,outcome,[3],inactive
same,outcome,[4],inactive
same,outcome,[5],inactive
same,outcome,[6],inactive
CNC(=O)[C@H]1O[C@@H](n2cnc3c(NCc4cc(Cl)ccc4OCc4cc(C)no4)ncnc32)[C@H](O)[C@@H]1N,outcome,[1],inactive
same,AC50,[14],9.75 µM (active)
same,outcome,[11],inactive
same,outcome,[13],inactive
same,outcome,[12],inactive
same,outcome,[3],inactive
same,outcome,[18],inactive
same,outcome,[5],inactive
same,outcome,[6],inactive
CCOC(=O)C(C)(C)Oc1ccc(Cl)cc1,outcome,[8],inactive
same,outcome,[2],inactive
same,outcome,[13],inactive
same,outcome,[12],inactive
same,outcome,[3],inactive
same,outcome,[18],inactive
same,outcome,[7],inactive
same,outcome,[5],inactive
same,outcome,[6],inactive
Oc1ccc2c(c1)OC[C@@H](N1CCC(O)(c3ccc(F)cc3)CC1)[C@H]2O,outcome,[14],inactive
same,outcome,[19],inactive
same,outcome,[17],inactive
same,outcome,[13],inactive
same,outcome,[3],inactive
same,outcome,[6],inactive
Cc1nc(-c2ccc3c(c2)CCN(CCC2CCC(NC(=O)/C=C/c4ccc(F)cc4)CC2)CC3)no1 (stereo not drawn),outcome,[1],inactive
same,AC50,[14],1.03 µM (active)
same,AC50,[16],68 nM (active)
same,AC50,[17],0.201 µM (active)
same,outcome,[11],inactive
same,outcome,[13],inactive
same,outcome,[3],inactive
same,outcome,[7],inactive
same,outcome,[4],inactive
same,outcome,[5],inactive
same,outcome,[6],inactive
COc1cc(S(=O)(=O)O)c(C)cc1N=Nc1c(O)ccc2cc(S(=O)(=O)O)ccc12,outcome,[8],inactive
same,outcome,[10],inactive
same,outcome,[12],inactive
same,outcome,[3],inactive
same,outcome,[18],inactive
same,outcome,[7],inactive
same,AC50,[4],50 µM (active) and 61.4 µM (active)
same,AC50,[5],75.9 µM (active)
same,outcome,[5],inactive
same,outcome,[6],inactive
COc1cc(-c2nc(NC(=O)c3cc4cc(C)cc(C)c4n3CC(=O)O)sc2CCC2CCCCC2)c(OC)cc1Cl,outcome,[8],inactive
same,AC50,[2],181 nM (active)
same,outcome,[13],inactive
same,AC50,[12],66.2 µM (active)
same,outcome,[3],inactive
same,outcome,[18],inactive
same,AC50,[7],10.1 µM (active)
same,AC50,[4],10.3 µM (active) and 10 µM (active)
same,AC50,[5],10.3 µM (active) and 9.86 µM (active)
same,outcome,[6],inactive
